In the supplement of paper PMC11732987, “Enantioselective OTUD7B fragment discovery through chemoproteomics screening and high-throughput optimisation” (Communications Chemistry, 2025):

Tests used:
Test in all cases: log2 ratio of Biotin-Ahx-Ub-VS probe labelling (fragment/DMSO); higher = less target engagement (more negative = stronger competition), active = hit call of the paper (q ≤ 0.05, log2 ratio ≤ -1)
Conditions in all cases: compound concentration: 200 uM; treatment time: 3 h
[1] = biological target: T1, USP19 (UniProt O94966)
T1 sequence (whole entry): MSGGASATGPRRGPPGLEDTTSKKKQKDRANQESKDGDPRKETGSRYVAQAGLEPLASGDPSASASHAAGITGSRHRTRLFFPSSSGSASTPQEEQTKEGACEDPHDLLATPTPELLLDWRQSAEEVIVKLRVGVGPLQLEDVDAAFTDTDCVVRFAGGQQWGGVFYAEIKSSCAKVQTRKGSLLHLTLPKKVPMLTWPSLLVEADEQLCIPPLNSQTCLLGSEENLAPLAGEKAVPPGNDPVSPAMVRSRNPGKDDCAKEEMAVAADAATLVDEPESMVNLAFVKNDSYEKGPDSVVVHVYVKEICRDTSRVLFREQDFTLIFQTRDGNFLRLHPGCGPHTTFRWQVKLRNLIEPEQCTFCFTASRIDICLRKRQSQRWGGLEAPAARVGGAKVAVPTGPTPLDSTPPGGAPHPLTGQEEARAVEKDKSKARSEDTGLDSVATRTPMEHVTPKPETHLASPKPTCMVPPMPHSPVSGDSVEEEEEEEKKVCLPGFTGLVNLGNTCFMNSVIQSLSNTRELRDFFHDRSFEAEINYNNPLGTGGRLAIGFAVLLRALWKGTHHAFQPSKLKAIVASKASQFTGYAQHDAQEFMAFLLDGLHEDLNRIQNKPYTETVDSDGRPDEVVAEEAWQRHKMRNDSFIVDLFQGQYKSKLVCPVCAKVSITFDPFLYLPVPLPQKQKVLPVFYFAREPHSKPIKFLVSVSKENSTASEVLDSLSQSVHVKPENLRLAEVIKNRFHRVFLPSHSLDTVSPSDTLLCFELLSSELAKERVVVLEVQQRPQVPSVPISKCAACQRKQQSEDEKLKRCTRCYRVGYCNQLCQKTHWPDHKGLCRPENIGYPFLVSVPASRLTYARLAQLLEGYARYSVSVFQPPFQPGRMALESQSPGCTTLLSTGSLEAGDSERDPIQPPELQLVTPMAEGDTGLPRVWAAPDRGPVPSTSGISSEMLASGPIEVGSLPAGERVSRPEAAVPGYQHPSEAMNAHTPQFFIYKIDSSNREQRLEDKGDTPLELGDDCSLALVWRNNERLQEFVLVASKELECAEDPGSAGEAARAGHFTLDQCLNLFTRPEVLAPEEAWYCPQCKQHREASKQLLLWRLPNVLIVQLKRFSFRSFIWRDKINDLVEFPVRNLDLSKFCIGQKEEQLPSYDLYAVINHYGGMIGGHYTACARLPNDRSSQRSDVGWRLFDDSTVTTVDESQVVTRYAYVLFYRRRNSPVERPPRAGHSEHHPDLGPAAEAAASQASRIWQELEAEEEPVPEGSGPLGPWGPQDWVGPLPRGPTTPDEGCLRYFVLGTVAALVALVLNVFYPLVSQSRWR
Summary of the method: (§1)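 In triplicate, 495 µg of HEK293T lysate per sample was incubated with fragment at 200 µM or vehicle for 3 h. Biotin-Ahx-Ub-VS was then added to 0.5 µM final for 1 h, and labelled DUBs were captured with NeutrAvidin, digested with LysC and trypsin, and measured by diaPASEF LC-MS/MS. Data are average log2 fragment/vehicle ratios by unpaired t-test from global-median-normalised Spectronaut label-free quantities, restricted to proteins with ≥2 unique peptides.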

[2] = biological target: T2, USP22 (UniProt Q9UPT9)
T2 sequence (whole entry): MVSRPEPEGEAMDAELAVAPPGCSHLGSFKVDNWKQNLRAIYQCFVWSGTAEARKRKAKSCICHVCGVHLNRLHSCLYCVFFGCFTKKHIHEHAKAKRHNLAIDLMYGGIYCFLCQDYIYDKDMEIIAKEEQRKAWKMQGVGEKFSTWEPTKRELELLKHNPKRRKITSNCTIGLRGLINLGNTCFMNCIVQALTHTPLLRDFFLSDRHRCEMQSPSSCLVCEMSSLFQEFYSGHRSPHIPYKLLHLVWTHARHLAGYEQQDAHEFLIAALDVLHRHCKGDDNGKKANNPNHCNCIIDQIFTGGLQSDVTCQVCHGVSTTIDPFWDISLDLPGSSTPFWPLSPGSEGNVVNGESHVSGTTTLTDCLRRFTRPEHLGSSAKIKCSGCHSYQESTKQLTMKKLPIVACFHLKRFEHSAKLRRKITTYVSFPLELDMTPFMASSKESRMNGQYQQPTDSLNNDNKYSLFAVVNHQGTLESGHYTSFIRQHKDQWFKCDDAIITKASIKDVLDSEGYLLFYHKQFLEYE
Summary of the method: as §1

[3] = biological target: USP24 (UniProt Q9UPU5)
Summary of the method: as §1

[4] = biological target: T3, USP25 (UniProt Q9UHP3)
T3 sequence (whole entry): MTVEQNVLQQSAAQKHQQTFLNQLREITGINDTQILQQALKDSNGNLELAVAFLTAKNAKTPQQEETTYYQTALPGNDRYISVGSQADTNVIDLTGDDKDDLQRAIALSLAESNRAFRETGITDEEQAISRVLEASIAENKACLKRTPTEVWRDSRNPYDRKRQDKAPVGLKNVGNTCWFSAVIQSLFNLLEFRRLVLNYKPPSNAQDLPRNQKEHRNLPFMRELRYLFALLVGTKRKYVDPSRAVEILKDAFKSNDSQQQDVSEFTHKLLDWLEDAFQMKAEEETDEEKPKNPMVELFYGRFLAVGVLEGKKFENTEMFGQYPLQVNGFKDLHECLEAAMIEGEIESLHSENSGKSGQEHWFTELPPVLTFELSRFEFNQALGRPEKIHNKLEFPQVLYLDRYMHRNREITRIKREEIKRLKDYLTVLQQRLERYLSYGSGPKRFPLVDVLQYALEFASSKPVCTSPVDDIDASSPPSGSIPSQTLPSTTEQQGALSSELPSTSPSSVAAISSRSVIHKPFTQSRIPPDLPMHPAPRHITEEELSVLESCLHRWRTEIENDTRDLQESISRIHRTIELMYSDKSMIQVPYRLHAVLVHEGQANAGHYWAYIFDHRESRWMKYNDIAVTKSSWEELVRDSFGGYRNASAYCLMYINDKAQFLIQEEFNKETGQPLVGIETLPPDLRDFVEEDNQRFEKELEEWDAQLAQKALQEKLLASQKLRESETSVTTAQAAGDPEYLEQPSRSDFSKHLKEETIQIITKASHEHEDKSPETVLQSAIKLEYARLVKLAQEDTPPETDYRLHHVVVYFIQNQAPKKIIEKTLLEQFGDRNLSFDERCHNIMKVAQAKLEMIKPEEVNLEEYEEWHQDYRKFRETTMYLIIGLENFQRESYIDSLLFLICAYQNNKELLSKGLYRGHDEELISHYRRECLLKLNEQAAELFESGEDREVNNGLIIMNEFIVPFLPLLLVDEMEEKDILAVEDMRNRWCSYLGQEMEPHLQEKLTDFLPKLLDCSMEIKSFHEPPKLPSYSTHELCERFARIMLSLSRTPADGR
Summary of the method: as §1

[5] = biological target: T4, USP28 (UniProt Q96RU2)
T4 sequence (whole entry): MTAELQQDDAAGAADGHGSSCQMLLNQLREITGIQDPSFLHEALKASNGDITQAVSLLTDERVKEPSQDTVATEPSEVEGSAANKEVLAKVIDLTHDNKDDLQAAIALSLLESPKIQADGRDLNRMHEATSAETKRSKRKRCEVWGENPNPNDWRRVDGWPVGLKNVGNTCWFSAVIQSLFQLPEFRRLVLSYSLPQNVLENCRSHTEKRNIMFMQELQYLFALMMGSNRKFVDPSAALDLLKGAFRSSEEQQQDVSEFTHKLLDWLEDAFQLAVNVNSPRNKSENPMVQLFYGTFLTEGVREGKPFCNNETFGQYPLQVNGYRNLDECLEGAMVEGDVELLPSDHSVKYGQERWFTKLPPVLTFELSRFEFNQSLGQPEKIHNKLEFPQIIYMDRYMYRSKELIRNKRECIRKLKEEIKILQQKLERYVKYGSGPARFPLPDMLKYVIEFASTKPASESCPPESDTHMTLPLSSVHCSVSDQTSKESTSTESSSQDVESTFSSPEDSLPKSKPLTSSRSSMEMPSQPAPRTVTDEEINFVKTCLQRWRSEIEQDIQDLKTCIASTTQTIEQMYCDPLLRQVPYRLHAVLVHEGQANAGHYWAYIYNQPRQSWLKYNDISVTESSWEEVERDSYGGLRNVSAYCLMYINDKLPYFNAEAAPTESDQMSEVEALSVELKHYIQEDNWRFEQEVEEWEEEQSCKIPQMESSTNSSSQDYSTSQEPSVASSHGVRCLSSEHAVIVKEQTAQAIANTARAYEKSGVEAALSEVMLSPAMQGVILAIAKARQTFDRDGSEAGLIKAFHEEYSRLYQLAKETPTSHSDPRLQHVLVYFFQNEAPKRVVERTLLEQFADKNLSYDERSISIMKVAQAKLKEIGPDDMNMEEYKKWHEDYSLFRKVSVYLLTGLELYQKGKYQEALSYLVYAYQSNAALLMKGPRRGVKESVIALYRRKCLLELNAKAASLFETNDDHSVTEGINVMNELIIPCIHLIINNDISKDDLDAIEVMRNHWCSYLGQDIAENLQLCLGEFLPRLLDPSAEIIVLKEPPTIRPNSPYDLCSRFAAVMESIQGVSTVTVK
Summary of the method: as §1

Measured: log2 ratio of Biotin-Ahx-Ub-VS probe labelling

USP24, sequence (Q9UPU5 whole entry): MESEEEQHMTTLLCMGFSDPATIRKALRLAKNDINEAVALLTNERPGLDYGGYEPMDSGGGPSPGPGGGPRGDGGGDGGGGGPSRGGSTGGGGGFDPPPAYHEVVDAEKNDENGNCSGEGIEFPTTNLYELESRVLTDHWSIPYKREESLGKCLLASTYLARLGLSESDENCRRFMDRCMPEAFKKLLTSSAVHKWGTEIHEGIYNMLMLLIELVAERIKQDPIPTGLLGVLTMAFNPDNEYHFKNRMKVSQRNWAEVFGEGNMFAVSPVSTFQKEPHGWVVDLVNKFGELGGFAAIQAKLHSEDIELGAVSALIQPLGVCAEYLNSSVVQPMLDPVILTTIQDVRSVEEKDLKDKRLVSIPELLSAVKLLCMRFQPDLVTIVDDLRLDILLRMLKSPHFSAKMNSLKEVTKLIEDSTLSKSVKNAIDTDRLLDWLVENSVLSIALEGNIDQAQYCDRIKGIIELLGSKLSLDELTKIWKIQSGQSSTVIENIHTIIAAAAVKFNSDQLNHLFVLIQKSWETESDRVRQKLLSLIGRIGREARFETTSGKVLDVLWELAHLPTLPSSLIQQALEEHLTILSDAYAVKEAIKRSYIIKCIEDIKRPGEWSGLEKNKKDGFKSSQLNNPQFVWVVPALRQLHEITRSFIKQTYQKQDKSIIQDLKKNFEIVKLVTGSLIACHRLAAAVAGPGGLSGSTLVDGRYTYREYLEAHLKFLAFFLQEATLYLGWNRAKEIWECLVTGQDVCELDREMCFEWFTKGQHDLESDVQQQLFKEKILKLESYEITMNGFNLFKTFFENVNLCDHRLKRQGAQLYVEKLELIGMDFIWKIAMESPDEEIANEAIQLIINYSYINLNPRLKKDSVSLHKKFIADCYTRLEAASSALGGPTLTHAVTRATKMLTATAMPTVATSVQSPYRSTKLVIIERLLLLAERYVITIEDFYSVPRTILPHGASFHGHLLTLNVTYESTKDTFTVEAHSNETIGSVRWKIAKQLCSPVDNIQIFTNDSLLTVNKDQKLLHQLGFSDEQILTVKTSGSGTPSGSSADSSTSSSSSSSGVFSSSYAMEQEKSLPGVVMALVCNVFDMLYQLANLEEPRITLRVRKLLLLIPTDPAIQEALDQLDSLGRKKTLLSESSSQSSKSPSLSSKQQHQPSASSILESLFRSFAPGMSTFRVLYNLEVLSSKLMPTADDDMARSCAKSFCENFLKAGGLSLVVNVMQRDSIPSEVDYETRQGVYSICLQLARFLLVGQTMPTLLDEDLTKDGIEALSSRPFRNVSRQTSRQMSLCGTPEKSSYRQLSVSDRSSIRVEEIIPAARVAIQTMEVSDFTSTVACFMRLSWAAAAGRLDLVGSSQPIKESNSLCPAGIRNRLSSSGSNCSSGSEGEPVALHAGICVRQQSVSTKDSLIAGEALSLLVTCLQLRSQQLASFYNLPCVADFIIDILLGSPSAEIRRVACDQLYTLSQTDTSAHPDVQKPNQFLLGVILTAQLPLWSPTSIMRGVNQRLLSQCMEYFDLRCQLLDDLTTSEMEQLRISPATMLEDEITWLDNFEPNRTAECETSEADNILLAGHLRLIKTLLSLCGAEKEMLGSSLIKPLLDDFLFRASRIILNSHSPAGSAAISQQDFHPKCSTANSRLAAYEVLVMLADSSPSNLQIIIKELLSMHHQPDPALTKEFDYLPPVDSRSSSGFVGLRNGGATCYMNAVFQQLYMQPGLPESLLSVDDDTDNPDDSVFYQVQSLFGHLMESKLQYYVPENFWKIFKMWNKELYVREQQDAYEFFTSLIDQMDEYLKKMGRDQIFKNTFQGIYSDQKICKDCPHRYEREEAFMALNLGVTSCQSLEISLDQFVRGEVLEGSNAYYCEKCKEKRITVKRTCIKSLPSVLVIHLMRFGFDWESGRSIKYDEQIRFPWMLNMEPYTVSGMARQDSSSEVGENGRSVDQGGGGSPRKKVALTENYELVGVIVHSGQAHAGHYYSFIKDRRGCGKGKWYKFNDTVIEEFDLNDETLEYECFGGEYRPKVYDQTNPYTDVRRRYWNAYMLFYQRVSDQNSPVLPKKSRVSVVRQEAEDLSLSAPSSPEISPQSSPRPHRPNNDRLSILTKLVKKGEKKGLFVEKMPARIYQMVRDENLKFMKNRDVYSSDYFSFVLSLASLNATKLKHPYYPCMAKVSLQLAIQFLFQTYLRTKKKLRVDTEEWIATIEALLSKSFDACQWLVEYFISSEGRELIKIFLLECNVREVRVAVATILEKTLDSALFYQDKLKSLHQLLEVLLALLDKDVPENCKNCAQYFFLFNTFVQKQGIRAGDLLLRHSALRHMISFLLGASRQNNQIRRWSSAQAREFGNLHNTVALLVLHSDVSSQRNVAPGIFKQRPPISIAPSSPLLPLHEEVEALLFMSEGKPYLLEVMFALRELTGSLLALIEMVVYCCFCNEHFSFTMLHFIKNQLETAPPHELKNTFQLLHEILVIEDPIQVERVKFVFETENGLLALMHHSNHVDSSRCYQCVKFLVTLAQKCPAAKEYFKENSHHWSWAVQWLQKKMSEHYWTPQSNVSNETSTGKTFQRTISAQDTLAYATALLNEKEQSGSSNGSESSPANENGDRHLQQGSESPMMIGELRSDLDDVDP

O=C(CCl)N1CCC(=C(F)CO)C1
inactive: [1] -0.052 | [2] 0.192 | [3] 0.183 | [4] 0.0707 | [5] -0.149
